PubChem BioAssay (Tox21)
Several values for one entry are separate records, joined by “and”; a condition that tells them apart may be missing. Equal values may be shown once. Results filed as inconclusive are left out. Some structures have more than one record in an assay (separate samples or runs), and their calls can disagree. Activity calls are given as the source filed them. Unless noted, calls come from the whole dose curve; as a rule, active = well fitted curve in the direction sought with a large enough effect in the repeat runs; inconclusive = weak or mixed curves; inactive = no such curve, though single readings can be large; an effect the other way counts as inactive or inconclusive.

Columns and labels:
[1] = qHTS assay to identify small molecule agonists of the peroxisome proliferator-activated receptor delta (PPARd) signaling pathway - cell viability counter screen (AID 743211); note: % is set by controls: 0 for no effect and ±100 for the full control effect; nearly all actives have a fitted effect of over 55% in size
Summary of the method: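 PPARd-bla HEK293H cells (UAS-beta-lactamase reporter) were treated with compounds for 17 h at 37 C. Viability was then read in the same wells by CellTiter-Glo luminescence after 30 min at room temperature.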

[2] = qHTS assay to identify small molecule antagonists of the peroxisome proliferator-activated receptor delta (PPARd) signaling pathway - cell viability counter screen (AID 743213); note: % is set by controls: 0 for no effect and ±100 for the full control effect; nearly all actives have a fitted effect of over 50% in size
Summary of the method: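 Viability counter-screen, qHTS format: PPARd-bla HEK293H, L165041 300 nM final, 17 h compound exposure at 37 C, CellTiter-Glo luminescence after 30 min RT.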

[3] = molecular target: Peroxisome proliferator-activated receptor delta (Homo sapiens) (UniProt Q03181); assay: qHTS assay to identify small molecule antagonists of the peroxisome proliferator-activated receptor delta (PPARd) signaling pathway (AID 743215; active = well fitted inhibition curve with a large enough effect in the signal ratio in the repeat runs, not every such curve was filed as active; the % refers to the signal ratio;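 note: cells stimulated with agonist L165041 at 300 nM final during compound exposure; series mostly up to about 62 µM; % is set by controls: 0 for no effect and ±100 for the full control effect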)
Summary of the method: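 Inhibition of L165041-driven (300 nM final) PPARd signaling is scored in HEK293H UAS-bla cells. Exposure lasts 17 h at 37 C; beta-lactamase activity is then read by FRET substrate fluorescence after 2 h at room temperature.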

[4] = qHTS assay to identify small molecule agonists of the farnesoid-X-receptor (FXR) signaling pathway - cell viability counter screen (AID 743218); note: nearly all actives have a fitted effect of over 45% in size; note: potency is the fitted concentration of half-maximal effect
Summary of the method: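 Cytotoxicity counter-screen run in parallel, same wells: FXR-UAS-bla HEK 293T cells dosed 16 h at 37 C, viability read by CellTiter-Glo luminescence after 30 min at room temperature.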

[5] = qHTS assay to identify small molecule antagonists of the farnesoid-X-receptor (FXR) signaling pathway - cell viability counter screen (AID 743221; active = well fitted cell-killing curve with a large enough effect in the repeat runs, not every such curve was filed as active; note: % is set by controls: 0 for no effect and ±100 for the full control effect; nearly all actives have a fitted effect of over 50% in size)
Summary of the method: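 FXR-UAS-bla HEK 293T cells were treated with test compounds plus chenodeoxycholic acid (50 uM final) for 16 h at 37 C. Cell viability in the same wells was then read as CellTiter-Glo luminescence after 30 min at room temperature.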

[6] = molecular target: Vitamin D3 receptor (Homo sapiens) (UniProt P11473); assay: qHTS assay to identify small molecule agonists of the vitamin D receptor (VDR) signaling pathway (AID 743222; calls by dose curve; note: % is set by controls: 0 for no effect and ±100 for the full control effect)
Summary of the method: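 Quantitative HTS agonist-mode screen: compounds in DMSO were pin-transferred onto VDR-bla cells and incubated 16 h at 37C, 5% CO2. Reporter activity was detected with LiveBLAzer B/G FRET substrate after 2 h at room temperature.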

[7] = qHTS assay to identify small molecule agonists of the vitamin D receptor (VDR) signaling pathway - cell viability counter screen (AID 743224); note: nearly all actives have a fitted effect of over 50% in size; note: potency is the fitted concentration of half-maximal effect
Summary of the method: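 Viability is measured in the same wells as the VDR-bla reporter assay: after 16 h compound treatment and 2 h substrate loading, CellTiter-Glo is added and luminescence read 30 min later.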

[8] = qHTS assay to identify small molecule agonists of the NFkB signaling pathway (AID 1159509; active = well fitted curve in the direction sought with a large enough effect in the signal ratio in the repeat runs, not every such curve was filed as active; the % refers to the signal ratio; note: series mostly up to about 61 µM; % is set by controls: 0 for no effect and ±100 for the full control effect)
Summary of the method: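 NFkB-bla ME-180 cells carry a beta-lactamase reporter under an NF-kB response element. They were plated overnight, then exposed to compounds for 5 h at 37 C. Read-out is LiveBLAzer FRET after 1.5 hr at room temperature (405 nm excitation; 460/530 nm emission).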

[9] = qHTS assay to identify small molecule agonists of the NFkB signaling pathway - cell viability counter screen (AID 1159515; calls by dose curve; note: series mostly up to about 61 µM; % is set by controls: 0 for no effect and ±100 for the full control effect; nearly all actives have a fitted effect of over 55% in size)
Summary of the method: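 Multiplexed viability readout: after the 5 hr compound exposure and 1.5 hr FRET substrate step, CellTiter-Glo reagent went into the same NFkB-bla ME-180 wells; ATP luminescence was measured after 30 min at room temperature.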

[10] = qHTS assay to identify small molecule agonists of the endoplasmic reticulum stress response signaling pathway (AID 1159516; active = well fitted activation curve with a large enough effect in the signal ratio in the repeat runs, not every such curve was filed as active; the % refers to the signal ratio; note: % is set by controls: 0 for no effect and ±100 for the full control effect)
Summary of the method: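 Tox21 10K library screened in quantitative HTS format on ESRE-bla HeLa cells, a beta-lactamase reporter under ER stress response element control; 5 hr treatment, FRET read.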

[11] = qHTS assay to identify small molecule agonists of the endoplasmic reticulum stress response signaling pathway - cell viability counter screen (AID 1159517; calls by dose curve; note: series mostly up to about 61 µM; % is set by controls: 0 for no effect and ±100 for the full control effect; nearly all actives have a fitted effect of over 50% in size)
Summary of the method: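 CellTiter-Glo was added to wells already read for beta-lactamase FRET, and luminescence was recorded 30 min later. Cells: ESRE-bla HeLa, 1,500 per well, compound exposure 5 hr at 37 C.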

[12] = qHTS assay to identify small molecule antagonists of the retinoid-related orphan receptor gamma (ROR-gamma) signaling pathway - cell viability counter screen (AID 1159520)
Summary of the method: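 Tet-on ROR gamma CHO cells (1,000/well) were plated 4 hr, given compounds in DMSO for 2 hr at 37 C, then induced with 1 uM final doxycycline for 16 hr. Viability was read as ATP by CellTiter-Glo luminescence after 30 min.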

[13] = qHTS assay to identify small molecule agonists of the AP-1 signaling pathway - cell viability counter screen (AID 1159525; calls by dose curve; note: nearly all actives have a fitted effect of over 55% in size)
Summary of the method: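 ME-180 AP-1-bla, 2500 cells/well, Opti-MEM + 0.5% dialyzed FBS; overnight 37 °C; cpd 15-pt titration, 5 h 37 °C; CellTiter-Glo 30 min RT; luminescence read; normalised to TOAB and DMSO controls.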

[14] = qHTS assay to identify small molecule agonists of the AP-1 signaling pathway (AID 1159526; calls by dose curve; note: potency is the fitted concentration of half-maximal effect)
[15] = molecular target: Bile acid receptor (Homo sapiens) (UniProt Q96RI1); assay: qHTS assay to identify small molecule antagonists of the farnesoid-X-receptor (FXR) signaling pathway (AID 743217; active = well fitted inhibition curve with a large enough effect in the signal ratio in the repeat runs, not every such curve was filed as active; the % refers to the signal ratio; note: % is set by controls: 0 for no effect and ±100 for the full control effect)
Summary of the method: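 Antagonist mode against 50 uM (final) chenodeoxycholic acid stimulation in FXR-bla HEK 293T cells, 16 h at 37 °C. Inhibition detected as reduced beta-lactamase activity via LiveBLAzer B/G FRET fluorescence after 2 h at room temperature.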

[16] = molecular target: Bile acid receptor (Homo sapiens) (UniProt Q96RI1); assay: qHTS assay to identify small molecule agonists of the farnesoid-X-receptor (FXR) signaling pathway (AID 743220; active = well fitted activation curve with a large enough effect in the signal ratio in the repeat runs, not every such curve was filed as active; the % refers to the signal ratio; note: % is set by controls: 0 for no effect and ±100 for the full control effect)
Summary of the method: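 Beta-lactamase reporter under UAS control in GeneBLAzer FXR HEK 293T cells (5000/well) measured with LiveBLAzer FRET substrate after 2 h at room temperature. Compound exposure lasted 16 h at 37C.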

[17] = molecular target: Nuclear receptor ROR-gamma (Homo sapiens) (UniProt P51449); assay: qHTS assay to identify small molecule antagonists of the retinoid-related orphan receptor gamma (ROR-gamma) signaling pathway (AID 1159521)
Summary of the method: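 Tet-on RORγ CHO cells carrying a ROR response element–luciferase reporter were pretreated with compounds for 2 h, then induced with 1 uM (final) doxycycline hyclate for 16 h at 37 C. Antagonism was read as decreased ONE-Glo luminescence.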

[18] = molecular target: Vitamin D3 receptor (Homo sapiens) (UniProt P11473); assay: qHTS assay to identify small molecule antagonists of the vitamin D receptor (VDR) signaling pathway (AID 743223; active = well fitted inhibition curve with a large enough effect in the signal ratio in the repeat runs, not every such curve was filed as active; the % refers to the signal ratio; note: % is set by controls: 0 for no effect and ±100 for the full control effect)
Summary of the method: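 VDR-bla cells were plated, incubated 4 h at 37C, then given compound and 1alpha,25-dihydroxyvitamin D3 (3 nM final). After 16 h at 37C, LiveBLAzer B/G FRET substrate was added for 2 h at room temperature and fluorescence read.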

[19] = qHTS assay to identify small molecule antagonists of the vitamin D receptor (VDR) signaling pathway - cell viability counter screen (AID 743225)
Summary of the method: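 VDR-bla HEK 293T cells, 4 h pre-incubation at 37C, then compound plus 1-alpha,25-dihydroxyvitamin D3 (3 nM final) for 16 h. After the beta-lactamase FRET read, CellTiter-Glo was added to the same wells; luminescence after 30 min at room temperature.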

[20] = molecular target: Peroxisome proliferator-activated receptor delta (Homo sapiens) (UniProt Q03181); assay: qHTS assay to identify small molecule agonists of the peroxisome proliferator-activated receptor delta (PPARd) signaling pathway (AID 743212; calls by dose curve; note: % is set by controls: 0 for no effect and ±100 for the full control effect)
Summary of the method: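 A PPARd-bla HEK293H line with beta-lactamase under an Upstream Activator Sequence is treated with compounds at 37 C. Substrate loading for 2 h at room temperature precedes the fluorescence measurement.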

Sequence of Vitamin D3 receptor (Homo sapiens) (P11473 whole entry, looked up): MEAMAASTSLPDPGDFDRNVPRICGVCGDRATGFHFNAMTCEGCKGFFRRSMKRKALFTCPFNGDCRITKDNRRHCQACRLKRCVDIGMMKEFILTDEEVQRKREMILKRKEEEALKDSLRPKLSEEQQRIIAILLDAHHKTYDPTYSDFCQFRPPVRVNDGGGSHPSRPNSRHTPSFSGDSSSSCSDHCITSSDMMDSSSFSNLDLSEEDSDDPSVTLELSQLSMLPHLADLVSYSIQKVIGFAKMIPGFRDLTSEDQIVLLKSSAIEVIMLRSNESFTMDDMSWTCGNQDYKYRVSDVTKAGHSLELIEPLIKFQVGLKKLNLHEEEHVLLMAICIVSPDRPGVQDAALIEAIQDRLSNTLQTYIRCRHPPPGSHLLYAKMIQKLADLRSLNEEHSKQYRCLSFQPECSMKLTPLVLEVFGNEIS
Sequence of Bile acid receptor (Homo sapiens) (Q96RI1 whole entry, looked up): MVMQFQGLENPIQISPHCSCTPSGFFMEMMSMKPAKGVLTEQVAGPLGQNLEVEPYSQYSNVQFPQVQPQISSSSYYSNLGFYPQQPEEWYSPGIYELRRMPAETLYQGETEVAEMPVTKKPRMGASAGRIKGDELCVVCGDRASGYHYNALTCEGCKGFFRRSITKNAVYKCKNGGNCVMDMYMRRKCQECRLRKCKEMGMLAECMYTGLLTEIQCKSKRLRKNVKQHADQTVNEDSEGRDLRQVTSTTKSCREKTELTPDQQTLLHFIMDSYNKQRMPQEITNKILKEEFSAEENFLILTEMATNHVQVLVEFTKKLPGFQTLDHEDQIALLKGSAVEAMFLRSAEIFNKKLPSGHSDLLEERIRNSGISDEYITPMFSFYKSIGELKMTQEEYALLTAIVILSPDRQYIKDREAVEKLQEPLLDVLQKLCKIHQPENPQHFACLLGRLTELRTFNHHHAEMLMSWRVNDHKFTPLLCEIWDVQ
Sequence of Peroxisome proliferator-activated receptor delta (Homo sapiens) (Q03181 whole entry, looked up): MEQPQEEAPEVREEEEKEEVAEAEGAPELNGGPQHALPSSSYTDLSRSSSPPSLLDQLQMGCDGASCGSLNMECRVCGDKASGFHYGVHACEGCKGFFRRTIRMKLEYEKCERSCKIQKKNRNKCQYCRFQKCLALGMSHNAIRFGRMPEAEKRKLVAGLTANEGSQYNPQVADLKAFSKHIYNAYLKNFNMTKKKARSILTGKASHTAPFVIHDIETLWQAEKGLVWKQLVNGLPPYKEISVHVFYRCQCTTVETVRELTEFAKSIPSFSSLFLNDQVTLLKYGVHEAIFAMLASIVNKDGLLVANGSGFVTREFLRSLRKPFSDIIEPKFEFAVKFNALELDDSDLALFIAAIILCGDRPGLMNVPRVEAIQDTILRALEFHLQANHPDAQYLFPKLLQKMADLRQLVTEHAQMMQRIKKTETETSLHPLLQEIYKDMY

Nc1nc2ncc(CNc3ccc(C(=O)N[C@@H](CCC(=O)O)C(=O)O)cc3)nc2c(=O)[nH]1
inactive: Potency [1] | Potency [2] | outcome [3] | Potency [4] | Potency [5] | Potency [6] | Potency [7] | outcome [8] | outcome [9] | outcome [10] | Potency [11] | Potency [12] | Potency [13] | Potency [14]

CN(CCOc1ccc(CC2SC(=O)NC2=O)cc1)c1ccccn1 (stereo unspecified)
inactive: Potency [2] | outcome [15] | Potency [4] | outcome [16] | outcome [8] | outcome [9] | outcome [10] | Potency [11] | Potency [12] | Potency [17] | Potency [13] | Potency [14]

CCCCCCCCCC(=O)O
inactive: Potency [1] | Potency [2] | outcome [3] | Potency [4] | Potency [5] | Potency [6] | Potency [18] | Potency [7] | Potency [19] | outcome [8] | outcome [9] | outcome [10] | Potency [11] | Potency [12] | Potency [13] | Potency [14]

CS(=O)(=O)Nc1ccc([N+](=O)[O-])cc1Oc1ccccc1
inactive: Potency [1] | Potency [2] | Potency [4] | Potency [5] | Potency [6] | Potency [18] | Potency [7] | outcome [8] | outcome [9] | outcome [10] | Potency [11] | Potency [12] | Potency [13] | Potency [14]

Cc1cc(=O)[nH]c(C(C)C)n1
inactive: Potency [1] | Potency [2] | outcome [3] | outcome [15] | Potency [4] | outcome [16] | Potency [5] | Potency [6] | Potency [18] | Potency [7] | Potency [19] | outcome [8] | outcome [9] | outcome [10] | Potency [11] | Potency [12] | Potency [17] | Potency [13] | Potency [14]

Nc1c(S(=O)(=O)O)cc(Br)c2c1C(=O)c1ccccc1C2=O
inactive: Potency [1] | Potency [2] | Potency [4] | Potency [6] | Potency [18] | Potency [7] | Potency [19] | outcome [8] | outcome [9] | outcome [10] | Potency [11] | Potency [12] | Potency [17] | Potency [13] | Potency [14]

CCCCC/C=C\C/C=C\CCCCCCCC(=O)OC
inactive and 49 µM (active): Potency [7]
inactive and 54.9 µM (active): Potency [4]
inactive: Potency [1] | outcome [20] | Potency [2] | outcome [8] | outcome [9] | outcome [10] | Potency [11] | Potency [12] | Potency [17] | Potency [13] | Potency [14]

CCOC(=O)[C@H](CCc1ccccc1)N[C@@H](C)C(=O)N1Cc2ccccc2C[C@H]1C(=O)O
inactive and 26.8 µM (active): Potency [14]
inactive: outcome [20] | Potency [2] | outcome [3] | outcome [15] | Potency [4] | outcome [16] | Potency [6] | Potency [18] | Potency [7] | Potency [19] | outcome [8] | outcome [9] | outcome [10] | Potency [11] | Potency [12] | Potency [17] | Potency [13]

O=Nc1ccc(O)cc1
inactive: Potency [2] | outcome [3] | outcome [15] | Potency [4] | outcome [16] | Potency [5] | Potency [7] | Potency [19] | outcome [8] | outcome [9] | outcome [10] | Potency [11] | Potency [12] | Potency [17] | Potency [13] | Potency [14]

CCCCC(CC)COC(=O)/C=C\C(=O)OCC(CC)CCCC (stereo unspecified)
inactive: Potency [1] | outcome [20] | Potency [2] | outcome [3] | Potency [4] | Potency [5] | Potency [6] | Potency [18] | Potency [7] | Potency [19] | outcome [8] | outcome [9] | outcome [10] | Potency [11] | Potency [12] | Potency [17] | Potency [13] | Potency [14]

NCCNCCNCCNCCN
inactive: Potency [2] | outcome [3] | Potency [4] | Potency [6] | activity change, negative = inhibition [18] 2.31% [at 6.95 µM] | Potency [7] | Potency [19] | outcome [8] | outcome [9] | outcome [10] | activity change, negative = cytotoxicity [11] 18.7% [at 6.95 µM] | Potency [12] | Potency [17] | Potency [13] | Potency [14]

O=C(Oc1ccccc1)c1ccc(O)cc1
inactive: Potency [1] | outcome [20] | Potency [2] | Potency [4] | Potency [5] | Potency [6] | Potency [18] | Potency [7] | Potency [19] | outcome [8] | outcome [9] | outcome [10] | Potency [11] | Potency [12] | Potency [17] | Potency [13] | Potency [14]

NCCc1ccc(O)c(O)c1
inactive: Potency [1] | Potency [2] | outcome [15] | Potency [4] | outcome [16] | Potency [5] | Potency [6] | Potency [18] | Potency [7] | outcome [8] | outcome [9] | outcome [10] | Potency [11] | Potency [12] | Potency [17] | Potency [13] | Potency [14]

NC(=O)/N=N/C(N)=O
inactive: Potency [1] | Potency [2] | outcome [3] | outcome [15] | Potency [4] | outcome [16] | Potency [5] | Potency [6] | Potency [18] | Potency [7] | Potency [19] | outcome [8] | outcome [9] | outcome [10] | Potency [11] | Potency [12] | Potency [13] | Potency [14]

CCCCC(CC)C(=O)OCCOCCOCCOC(=O)C(CC)CCCC (stereo unspecified)
inactive: Potency [1] | outcome [20] | Potency [2] | outcome [3] | Potency [4] | Potency [5] | Potency [6] | Potency [18] | Potency [7] | Potency [19] | outcome [8] | outcome [9] | outcome [10] | Potency [11] | Potency [12] | Potency [13] | Potency [14]

CCCCCCC(C)(C)S
inactive: Potency [1] | Potency [2] | outcome [15] | Potency [4] | outcome [16] | Potency [5] | Potency [7] | outcome [8] | outcome [9] | outcome [10] | Potency [11] | Potency [12] | Potency [17] | Potency [13] | Potency [14]

O=S(=O)(Oc1ccc(Cl)cc1Cl)c1ccccc1
inactive: outcome [20] | Potency [2] | outcome [3] | Potency [4] | Potency [5] | Potency [6] | Potency [18] | Potency [7] | Potency [19] | outcome [8] | outcome [9] | outcome [10] | Potency [11] | Potency [12] | Potency [17] | Potency [13] | Potency [14]
